Source: PubChem (several laboratories)
A selection: hits, their analogues and other compounds. The true share with any hit is near 5.2%.
NadD block: blocks S. aureus nicotinate mononucleotide adenylyltransferase; purified NadD enzyme, colorimetric absorbance read-out; inhibition, % at 20 µM; actives 0.78% (n = 360,000); AID 602399; in the data active means inhibition above about 26%
SKN-1 block: C. elegans SKN-1 inhibition | AID 624304 | inhibition, % at 21.8 µM | actives 0.49% (n = 360,000) | C. elegans VP596 Pgst-4::GFP/RFP ratio, acrylamide-induced, 24 h;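 active means interference check ratio from 0.5 to 1.5 plus GFP to RFP signal ratio inhibition reaching or exceeding a fixed threshold, cut at about 30% in these data, passing the limit was not always enough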
NR3A LBD binder: modulates the human NR3A ligand-binding domain; NR3A LBD differential scanning fluorimetry, Tm shift; 0% = protein alone, 100% = glycine-bound protein; Tm shift relative to glycine control, % at 25 µM; actives 2.5% (n = 340,000);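 active means melting temperature shift of at least 10% of the positive control shift, at one fixed dose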
SMARCA2 act: SMARCA2 function activation, primary screen | MG213 cells, MMTV-luciferase reporter, dexamethasone, overnight | activation, % at 9.1 µM | actives 1% (n = 370,000); in the data active means activation above about 7.8%;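 further: 0% = vehicle wells and 100% = reference activator wells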
Vif inh: inhibitors of HIV Vif; HEK293T cells, Vif self-association by quenched fluorescence, imaging, 24 h; inhibition, % at 7.49 µM; actives 0.35% (n = 340,000); AID 602346; in the data active means inhibition above about 50%, passing the limit was not always enough; inconclusive means no clear call, values can overlap the other calls; inactive means below about 31%
esBAF inh: SWI/SNF esBAF complex inhibition; mouse ES cells, Bmi1-luciferase knock-in reporter, 24 h; 100% = twice the neutral-well signal; actives 2% (n = 350,000); reporter increase, % at 12.5 µM; in the data active means activation above about 40%; inconclusive means no clear call, values can overlap the other calls;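 further: 0% = median of the plate's neutral control wells and 100% = double that signal; a rise in the Bmi1 reporter signal indicates esBAF inhibition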
SMARCA2 conf: confirmation of SMARCA2 (BRM) function activators. shares compounds with SMARCA2 act. MG213 cells, MMTV-luciferase with dexamethasone, luminescence, overnight; MG213 cells expressing E1A, Rb sequestered; DMSO wells 0%, reference activator 100%. activation, % at 9.1 µM. actives 30% (n = 3,500). AID 652260;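 active means activation above its plate's cutoff, the mean activation of tested wells plus 3 SD, cut at about 7.9% in these data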
VP16 Luc act: GAL4-VP16 reporter activation counter-screen | shares compounds with SMARCA2 act | HEK293 GAL4-VP16 pG5luc reporter, luciferase luminescence; scaled: DMSO wells 0%, SAHA wells 100% | activation, % at 9.1 µM | actives 41% (n = 3,500);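 active means activation above the solvent-only control well mean plus 3 SD, averaged across control plates, cut at about 5.2% in these data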
Numbers without * were called inactive; ? = inconclusive; · = no result shown.

SMILES	NadD block	SKN-1 block	NR3A LBD binder	SMARCA2 act	Vif inh	esBAF inh	SMARCA2 conf	VP16 Luc act
COc1ccc(-n2cnc3sc(-c4ccccc4)cc3c2=O)cc1	4	7	2	3	37	34	·	·
COc1cc(C(=O)c2cocc2C(=O)c2ccc3c(c2)OCO3)cc(OC)c1OC	-7	6	0	9.0*	32	-17	0	6.3*
N#C/C(=C\c1ccc(N2CCOCC2)c([N+](=O)[O-])c1)c1nc2ccccc2[nH]1	7	7	1	-2	0	·	·	·
CO[C@@H]1CN(C)C(=O)c2ccc(NC(C)=O)cc2OC[C@@H](C)N(Cc2cncnc2)C[C@@H]1C	·	·	·	·	·	-2	·	·
O=C(CS(=O)(=O)c1ccccc1)CS(=O)(=O)c1ccccc1	·	·	·	-3	·	·	·	·
O=C1c2ccccc2C(=O)N1c1ccc(Cl)cn1	-3	-10	-2	8.1*	6	-6	3	0
Nc1ccc(-c2nc(-c3ccccc3)nc3ccccc23)cc1	-5	-11	7	-2	-5	-3	·	·
CC(C)c1ccc(NC(=O)COC(=O)C2CCCCC2)cc1	-5	21	-1	8.4*	19	40	0	1
CC(=Nc1ccc(Cl)cc1N)c1c(O)cc(C)oc1=O	·	·	·	9.0*	·	·	5	15*
Cc1cnc(NC(=O)CN2CCN(c3ccccn3)CC2)s1	2	-23	1	12*	114*	·	22*	1
O=Nc1c2cc(-c3ccccc3)[nH]nc-2c2ccccc12	-1	8	3	8.5*	-12	-41	9.8*	5.5*
O=c1c(-c2ccco2)nc2ccccc2n1C(CCc1ccccc1)c1nc2ccccc2[nH]1 (centres undefined)	·	16	·	11*	·	·	-2	2
CN(C)S(=O)(=O)c1ccc2nc(NC(=O)c3cccs3)sc2c1	-6	17	2	6	-9	9	·	·
CCCNC(=O)N1C[C@@H](C)[C@@H](OC)CN(C)C(=O)c2ccc(NC(=O)CC)cc2OC[C@H]1C	·	·	·	·	·	-5	·	·
CC(=O)c1c(NCc2ccccc2)nc(=O)n(-c2ccccc2)c1C	-1	-3	0	1	14	18	·	·
O=C(O)COc1ccc(/C=C/c2nc(-c3ccccc3O)n[nH]2)cc1	-1	-23	-8	0	0	0	·	·
CC(C)CSc1nnc(-c2ccco2)n1C	·	·	·	8.4*	·	·	8.9*	2
O=C(O)c1ccc(/C=N\Nc2ccc(S(=O)(=O)N3CCOCC3)cc2[N+](=O)[O-])cc1	-3	4	1	-2	-1	0	·	·
COc1ccccc1NS(=O)(=O)c1cc(NC(=O)c2[nH]c(C)c(C(C)=O)c2C)ccc1N1CCOCC1	23	9	1	9.9*	-6	·	11*	6.0*
CC1=NN(Cc2ccccc2)C(=O)C1	-3	7	-6	10*	3	-2	-4	1
O=C(c1ccc2c3n(nc2c1)-c1ccccc1CO3)N1CCCCC1	3	20	1	8	-4	5	·	·
COCCN1Cc2cc3cc(C)ccc3nc2SC1=Nc1ccc(OC)cc1	7	10	-2	-3	-4	·	·	·
O=C1NC(c2ccc(Cl)c([N+](=O)[O-])c2)Nc2ccccc21 (centres undefined)	0	-5	-1	-1	5	·	·	·
CC(C)NC(=O)NCC[C@H]1CC[C@@H](NC(=O)CN(C)C)[C@@H](CO)O1	·	·	·	·	·	-6	·	·
Cc1nn(CC(=O)NCCCN2CCN(Cc3ccccc3)CC2)c(=O)c2cc(-c3ccccc3)nn12	-7	-4	2	8.5*	-8	-4	-1	2
O=C1c2ccccc2C(=O)c2c(NCCCN(CCO)CCO)cccc21	-4	41*	1	15*	-8	·	40*	0
